Compound activity (PubChem BioAssay)
The list is not random: actives were taken first. Their share in the collection is about 9.9%.
Tau fibril FP – qHTS for Inhibitors of Tau Fibril Formation, Fluorescence Polarization; Potency, µM (doses to about 57.7 µM), actives largely listed as inhibitors; Microtubule-associated protein tau (Homo sapiens), P10636; K18 P301L tau heparin fibrillization, Alexa594 FP, 6 h; 280,000 tested, 0.39% active; further: nearly all actives have a fitted effect of over 55% in size
Target sequence (P10636 561-689 P618L limits assumed): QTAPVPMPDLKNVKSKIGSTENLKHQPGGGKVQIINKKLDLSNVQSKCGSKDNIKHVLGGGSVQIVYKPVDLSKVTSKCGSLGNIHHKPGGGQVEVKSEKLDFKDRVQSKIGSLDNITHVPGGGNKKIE
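FP of Alexa 594-tau after heparin (20 uM) induction. Substrate: human K18 P301L, 15 uM unlabeled, 0.24 uM labeled. Buffer 100 mM sodium acetate pH 7. 6 hr, 37 C.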
Tau fluor counter – Counterscreen qHTS for Inhibitors of Tau Fibril Formation, Fluorescence Polarization. 280,000 tested, 0.93% active. tau K18 P301L Alexa594 fluorescence, heparin fibrillization. Potency, µM (series often up to 57.7 µM); further: nearly all actives have a fitted effect of over 55% in size
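Human tau K18 P301L (15 uM unlabeled, 0.24 uM Alexa 594-labeled) in 100 mM sodium acetate pH 7 with 20 uM heparin, 6 hr at 37 C. ThT 30 uM added, 1 hr ambient; Alexa 594 FP and total fluorescence read at 555/632 nm.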
ALDH1A1 block – qHTS Assay for Inhibitors of Aldehyde Dehydrogenase 1 (ALDH1A1). Purified ALDH1A1, NADH fluorescence, propionaldehyde substrate. Aldehyde dehydrogenase 1A1 (Homo sapiens), P00352. AID 1030, 2008. 220,000 tested, 7.3% active. Potency, µM (doses to about 75.3 µM), usual class: inhibitors; active means well fitted inhibition curve with a large enough effect, not every such curve was filed as active; inconclusive means small, poorly fitted or top-dose-only effect, or another doubt; inactive means no such curve, though single readings can be large or run the other way
Tau ThT inhib – qHTS for Inhibitors of Tau Fibril Formation, Thioflavin T Binding; Microtubule-associated protein tau (Homo sapiens), P10636; recombinant tau K18 P301L (four-repeat tau fragment), heparin-induced fibrillization, ThT fluorescence; Potency, µM (highest dose often 57.4 µM), usual class: inhibitors; 270,000 tested, 2.1% active; AID 1460, 2008; further: nearly all actives have a fitted effect of over 55% in size
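Heparin-induced (20 uM) aggregation of recombinant human K18 P301L tau, 15 uM unlabeled with 0.24 uM labeled, pH 7 acetate buffer, 6 hr at 37 C with compound. Fibrils quantified by 30 uM ThT fluorescence after 1 hr ambient incubation.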
JMJD2E inh – qHTS Assay for Inhibitors of Human Jumonji Domain Containing 2E (JMJD2E). Lysine-specific demethylase 4E (Homo sapiens), B2RXH2. JMJD2E catalytic domain, FDH-coupled NADH fluorescence (FDH is formaldehyde dehydrogenase). Potency, µM (titrated, usually from 57.1 µM), most hits filed as inhibitors. 230,000 tested, 1.6% active. AID 2147, 2009; active means well fitted inhibition curve with a large enough effect, not every such curve was filed as active; inconclusive means small, poorly fitted or top-dose-only effect, or another doubt; inactive means no such curve, though single readings can be large or run the other way; further: nearly all actives have a fitted effect of over 50% in size
HPGD inh – qHTS Assay for Inhibitors of HPGD (15-Hydroxyprostaglandin Dehydrogenase). 150,000 tested, 4.3% active. purified HPGD, NADH fluorescence kinetic, PGE2 substrate. AID 894, 2007. Potency, µM, most hits filed as inhibitors. 15-hydroxyprostaglandin dehydrogenase [NAD(+)] (Homo sapiens), P15428; active means well fitted inhibition curve with a large enough effect, not every such curve was filed as active; inconclusive means small, poorly fitted or top-dose-only effect, or another doubt; inactive means no such curve, though single readings can be large or run the other way
Target sequence (P15428 whole entry, looked up): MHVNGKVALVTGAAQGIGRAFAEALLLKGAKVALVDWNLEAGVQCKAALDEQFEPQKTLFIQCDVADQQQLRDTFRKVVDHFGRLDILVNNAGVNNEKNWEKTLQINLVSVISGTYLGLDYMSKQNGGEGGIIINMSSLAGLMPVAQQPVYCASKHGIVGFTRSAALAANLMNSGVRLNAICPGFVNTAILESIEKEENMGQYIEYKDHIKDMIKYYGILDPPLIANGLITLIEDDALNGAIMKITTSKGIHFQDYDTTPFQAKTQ
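20 nM HPGD preincubated 15 min at room temperature with compound in 50 mM Tris-HCl pH 8, 0.01% Tween 20. Started with 1 mM NAD+ and 30 uM prostaglandin E2; NADH fluorescence (360/450 nm) read 5 times over 30-s intervals, last minus first.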
A number is an active result; i = inactive; ? = inconclusive; nt = not tested or not shown; ! = not active in a repeat; [ ] = dose if it differs, or a comment. Unless noted, the call rests on the fitted dose curve; in most records, active means well fitted curve in the direction sought with a large enough effect; inconclusive means small, poorly fitted or top-dose-only effect, or another doubt; inactive means no such curve, though single readings can be large; an effect the other way counts as inactive or inconclusive.

SMILES | Tau fibril FP | Tau fluor counter | ALDH1A1 block | Tau ThT inhib | JMJD2E inh | HPGD inh
CC(CCc1ccccc1)NC(=O)Cn1c(=O)nc(-c2ccccc2F)c2cc(Cl)ccc21 (centres undefined) | i | i | nt | ? | nt | nt
O=C(CC(=O)c1cc(Cl)ccc1O)c1ccccc1 | i | i | i | ? | i | 25µM
CCOC(=O)c1ccc(NC(=O)c2cn(-c3ccccc3)nc2-c2ccncc2)cc1 | 28.2µM | ? | i | i | i | ?
C/C(Cl)=C/CSc1nc2c(c(=O)[nH]c(=O)n2C)n1C(C)C | i | i | ? | i | i | i
CC(=O)Nc1ccc(NC(=O)COC(=O)c2c3c(nc4ccccc24)CCN(Cc2ccccc2)C3)cc1 | i | ? | 7.08µM | i | i | nt
O=C1N=C(N2CCOCC2)S/C1=C/c1ccc(-c2ccc(F)cc2)o1 | i | i | i | ? | i | nt
CC1(OC(=O)CCc2ccccc2)C(=O)C=C2C=C(c3ccc(C#N)cc3)N(CCc3c[nH]c4ccccc34)C=C2C1=O (centres undefined) | i[11.6 µM] | i[11.6 µM] | i[13.5 µM] | ? | 16µM! | i
Nc1nc(NCc2ccco2)nc(N2CCCCCC2)c1[N+](=O)[O-] | i | i | 1.6µM | ? | i | i
CC(C)CNC(=O)CC(c1ccccc1)c1ccccc1 | i | i | i | i | i | nt
CCOc1ccc2c(c1)nc(SCC(=O)c1ccc(Br)s1)n2C | i | i | 17.8µM | ? | i | ?
CC(C)CN1CC2(CCN(C(=O)c3ccco3)CC2)C1 | nt | nt | i | nt | nt | i
O=C1CSC(=Nc2ccc(Cl)cc2)N1Cc1ccco1 | i | i | nt | i | i | nt
COc1cc2nc(Cl)nc(N3CCN(C)CC3)c2cc1OC | i | i | i | i | i | nt
CCn1c2ccccc2c2cc(NC(=O)COc3cc(C)ccc3C)ccc21 | i | i | nt | ? | nt | nt
CC(=O)c1c(C)[nH]c(C(=O)N2CCN(c3ncccn3)CC2)c1C | i | i | i | i | i | i
Cc1cc(=O)[nH]c(SCCOc2ccc3c(c2)CCC3)n1 | i | i | i | i | i | i
COc1ccc(NC(=O)C(CC(C)C)NS(=O)(=O)c2ccc3c(c2)oc(=O)n3C)cc1Cl (centres undefined) | i | i | nt | i | nt | nt
CCN1CC(CN(C)Cc2nc(-c3ccc(C(F)(F)F)cc3)oc2C)CC1=O (centres undefined) | i | i | i | i | ? | nt
Cc1sc2nc(SCC(=O)NCc3ccco3)[nH]c(=O)c2c1C | i | i | i | i | i | 7.9µM
Cn1c(=O)c2c(nc(N/N=C\c3ccccc3C(=O)O)n2C)n(C)c1=O | nt | nt | i[13.5 µM] | nt | nt | i
CC(C)CCn1c(Oc2ccc(Cl)cc2)nc2c1c(=O)n(C)c(=O)n2C | i | i | 7.9µM | ? | i | i
CCN1C(=O)[C@H]2[C@H]3[C@H](O)[C@H](O)C/C(=N/OC[C@@H](O)[C@H]4O[C@H]5OC(C)(C)O[C@H]5[C@@H]4O)[C@@H]3CC[C@@H]2C1=O | i[11.6 µM] | i[11.6 µM] | i[13.5 µM] | i[11.5 µM] | nt | nt
Oc1ccc2c(ccc3[nH]cnc32)c1 | i | i | i | i | i | nt
Cn1c(=O)c2c(nc(Oc3ccccc3)n2Cc2c(Cl)cccc2Cl)n(C)c1=O | i | i | nt | i | nt | nt
CC(NC(=O)c1ccc(NC(=O)c2nsc3ccccc23)cc1)c1ccccc1 (centres undefined) | i | i | nt | i | nt | nt
SMILES | Tau fibril FP | Tau fluor counter | ALDH1A1 block | Tau ThT inhib | JMJD2E inh | HPGD inh
Cc1ccc(S(=O)(=O)/N=C2/NC(=O)/C(=C/c3ccccn3)S2)cc1 | i | i | i | i | i | nt
O=C(Cn1c(NCCCO)nc2ccccc21)c1cccc(Br)c1 | i | i | 28µM | i | i | i
O=C(/C=C/c1cn(CC(O)CN2CCCCC2)c2ccccc12)c1cccs1 (centres undefined) | i | i | 14.1µM | i | i | i
Cc1sc(NC(=O)c2ccccc2)c(C(=O)c2ccccc2)c1C | i | i | 5.01µM | ? | i | 3.55µM
CCOC(=O)c1ccc(CN(Cc2ccc(Cl)cc2Cl)S(=O)(=O)c2ccc(F)c(C)c2)cc1 | i | i | nt | i | nt | nt
CCCCn1nnc(NC(=O)c2ccc([N+](=O)[O-])cc2Cl)n1 | i | i | nt | nt | i | nt
C=CCOC(=O)C1=C(C)NC(SCC(=O)Nc2nccs2)=C(C#N)C1c1cccs1 (centres undefined) | i | 16µM[quencher] | ? | ? | i | i
O=C1c2sc3nc4n(c(=O)c3c2CCC1Br)CCCCC4 (centres undefined) | ? | ? | 8.9µM | ? | 18µM | 13µM
